# Assay outcomes deposited in PubChem BioAssay by National Center for Advancing Translational Sciences (NCATS).
# Only some compounds are listed: those with a hit (about 3.7% of all), similar ones and a draw of the others.
# FH mod – Identification of activators of human fumarate hydratase by quantitative high-throughput screening | hit rate 0.22% among 54,000 | FH coupled MDH/diaphorase resazurin fluorescence, 15 min | Potency, µM (series often up to 79.9 µM), for inactives: at the highest dose activity change, negative = inhibition, usual class: inhibitors | Fumarate hydratase, mitochondrial (Homo sapiens), P07954; note: potency is the fitted concentration of half-maximal effect; % is set by controls: 0 for no effect and ±100 for the full control effect; the screen sought activators but most active calls are inhibition curves; nearly all actives have a fitted effect of over 45% in size
# B2AR arrestin ag – qHTS assay of beta-arrestin-biased ligands of beta2-adrenergic receptor: NCGC Sytravon Library Screen | HTLA Tango cells, beta-arrestin recruitment, luciferase luminescence, 18 h | Potency, µM (series often up to 46.1 µM), usual class: activators | 44,000 tested, under 10 active | AID 1347077, 2019;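 note: potency is the fitted concentration of half-maximal effect; 0% = DMSO and full agonism = EC100 isoproterenol or metaproterenol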
#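 Ligand-induced beta-arrestin recruitment to recombinant beta2-AR is measured via a tTA-driven luciferase reporter in Tango cells after 18 hr compound exposure at 37 degrees C. Concentrations span up to 46 microM.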
# DRV1 agonist – qHTS for Agonists of Human Resolvin D1 Receptor DRV1; Probable G-protein coupled receptor 32 (Homo sapiens), O75388; CHO-K1 GPR32 beta-arrestin PathHunter luminescence, 90 min; zero percent set by DMSO-only wells; activation, % at 76.9 µM; hit rate 2.5% among 48,000;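 active = activation of at least 60% and not above a set upper limit, about 1 call in 100 departs from these limits; inconclusive = activation of 40% to 60%, or above that upper limit; inactive = activation under 40%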; note: 0% is about no effect
#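 PathHunter beta-arrestin recruitment in CHO-K1 cells stably expressing ProLink-tagged GPR32. Cells were exposed to compound for 90 min at 37 C, then chemiluminescence was read after 1 h detection at ambient temperature; DMSO served as basal control.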
# TSG101-PTAP inh – qHTS Validation Assay for Inhibitors of HIV-1 Budding by Blocking the Interaction of PTAP/TSG101: Sytravon Library Screen; Tumor susceptibility gene 101 protein (Homo sapiens), Q99816; Fluorescence polarization, FITC-PTAP peptide/Tsg101, 20 min; Potency, µM (doses to about 115 µM), hits mostly inhibitors; 44,000 tested, under 10 active; AID 1347069, 2019; note: potency is the fitted concentration of half-maximal effect; 0% is about no effect
#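 Compounds pinned into 10 uM Tsg101 binding domain, then 50 nM FITC-PTAP peptide added in pH 7.5 HEPES buffer; FP read after 20 min, room temperature. Total S+P intensity flags fluorescent compounds; active cut-off <25 µM, efficacy <60%.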
# NTMT1 inhibitor – Primary qHTS for Inhibitors of N-terminal methyltransferase 1 (NTMT1): MTaseGlo Assay. AID 1645870, 2021. N-terminal Xaa-Pro-Lys N-methyltransferase 1 (Homo sapiens), Q9BV86. NTMT1 MTase-Glo SAH luminescence, purified enzyme. Potency, µM (series often up to 114 µM), for the others: at the top dose activity change, negative = inhibition, hits mostly inhibitors. hit rate 2.5% among 59,000;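 note: potency is the fitted concentration of half-maximal effect; plate controls were DMSO vehicle for no effect and no enzyme for full effect; nearly all actives have a fitted effect of over 65% in size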
# GALK inhibitor – qHTS Assay for Inhibitors of Human Galactokinase (GALK): NCGC Sytravon Library Screen | 44,000 tested, under 10 active | P51570 | recombinant GALK, Kinase-Glo ATP luminescence, 1 h | Potency, µM (titrated, usually from 57.5 µM), without a hit: at the highest dose activity, negative = inhibition, actives largely listed as inhibitors | AID 1347072, 2019;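 note: plate controls were full GALK reaction for no effect and reaction lacking GALK for full effect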
#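 Compounds were pinned into ATP buffer, then GALK-galactose mix was added (final 5 nM enzyme, 35 uM ATP, 100 uM galactose, pH 8.0). After 1 h at room temperature, Kinase-Glo Plus was added and luminescence read.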
# Sfp PPTase inh – qHTS Assay for Inhibitos of Bacillus subtilis Sfp phosphopantetheinyl transferase (PPTase): Chemistry Optimization Followup | shares compounds with NTMT1 inhibitor | purified Sfp PPTase enzyme activity, qHTS | Potency, µM (titrated, usually from 114 µM), without a hit: at the highest dose activity change, negative = inhibition, actives largely listed as inhibitors | hit rate 78% among 230 | AID 540350, 2011
# Bsub HM489 growth – qHTS for Inhibitos of Bacillus subtilis Sfp phosphopantetheinyl transferase (PPTase): Chemistry Optimization Followup in B. Subtilis HM489; shares compounds with NTMT1 inhibitor; B. subtilis HM489 (acpS-) growth, BacTiter-Glo, 5 h; Potency, µM (highest dose often 114 µM), without a hit: at the highest dose activity change, negative = inhibition, most hits filed as inhibitors; hit rate 50% among 220; AID 540353, 2011
# Sfp gel opt – Gel-Based Assay for Inhibitos of Bacillus subtilis Sfp phosphopantetheinyl transferase (PPTase): Chemistry Optimization Followup. Potency, µM (series often up to 250 µM), inactives show at the highest dose activity change, negative = inhibition, usual class: inhibitors. shares compounds with NTMT1 inhibitor. AID 540355, 2011. hit rate 54% among 220. purified Sfp PPTase, gel-based product detection
# Sfp SAR2 – qHTS Assay for Inhibitors of Bacillus subtilis Sfp phosphopantetheinyl transferase (PPTase): SAR Round 2 | shares compounds with NTMT1 inhibitor | purified Sfp enzyme, PPTase activity, qHTS | Potency, µM (top dose mostly 57.1 µM), for inactives: top-dose activity change, negative = inhibition, most hits filed as inhibitors | hit rate 87% among 230
# HSD17B4 inh – Extended Characterization of HPGD Inhibitors: Counterscreen Against HSD17b4 | Potency, µM (doses to about 57.1 µM), for the others: at the top dose activity change, negative = inhibition, actives largely listed as inhibitors | shares compounds with NTMT1 inhibitor | AID 743187, 2013 | purified HSD17B4, estradiol/NAD+, NADH fluorescence | hit rate 10% among 230
# ALDH1A1 counter – Extended Characterization of HPGD Inhibitors: Counterscreen Against ALDH1A1. recombinant ALDH1A1, NADH fluorescence, propionaldehyde/NAD+. hit rate 93% among 230. Potency, µM (titrated, usually from 57.1 µM), for inactives: at the top dose activity change, negative = inhibition, hits mostly inhibitors. shares compounds with NTMT1 inhibitor
# Target sequence (P00352 whole entry, looked up): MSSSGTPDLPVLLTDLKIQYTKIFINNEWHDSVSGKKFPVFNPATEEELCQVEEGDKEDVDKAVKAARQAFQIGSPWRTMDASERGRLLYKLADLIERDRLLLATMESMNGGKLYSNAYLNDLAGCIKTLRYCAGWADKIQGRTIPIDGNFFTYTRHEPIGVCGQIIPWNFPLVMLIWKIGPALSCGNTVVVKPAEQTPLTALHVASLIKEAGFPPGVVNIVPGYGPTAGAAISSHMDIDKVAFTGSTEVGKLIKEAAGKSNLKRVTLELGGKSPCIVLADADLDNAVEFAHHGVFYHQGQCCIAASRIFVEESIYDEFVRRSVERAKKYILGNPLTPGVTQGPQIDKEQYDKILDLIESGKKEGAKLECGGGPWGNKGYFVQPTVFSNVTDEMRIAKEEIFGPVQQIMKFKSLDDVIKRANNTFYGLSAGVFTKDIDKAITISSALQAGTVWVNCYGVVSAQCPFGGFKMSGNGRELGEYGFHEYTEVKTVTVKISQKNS
# Active calls of the source: *; i = inactive; ? = inconclusive; . = no result shown. Unless noted, calls come from the whole dose curve; as a rule, active = well fitted curve in the direction sought with a large enough effect; inconclusive = small, poorly fitted or top-dose-only effect, or another doubt; inactive = no such curve, though single readings can be large; an effect the other way counts as inactive or inconclusive.
SMILES,FH mod,B2AR arrestin ag,DRV1 agonist,TSG101-PTAP inh,NTMT1 inhibitor,GALK inhibitor,Sfp PPTase inh,Bsub HM489 growth,Sfp gel opt,Sfp SAR2,HSD17B4 inh,ALDH1A1 counter
Cc1cccc(NC(=S)N2CCN(c3cccc(C(F)(F)F)c3)CC2)c1,.,.,.,.,.,.,4%,15%,1%,-20%,?,1.5µM*
COCCN1C(=O)c2ccccc2NC1c1ccc(OC)c(COc2c(C)cc(NC(C)=O)cc2C)c1 (centres undefined),.,.,.,.,13%,.,.,.,.,.,.,.
COc1cccc(C2N=C(Nc3nc4ccccc4o3)NC3=C2C(=O)CCC3)c1 (centres undefined),.,.,.,.,9%,.,.,.,.,.,.,.
COc1ccc(-c2nc(Nc3ccc(F)c(F)c3)c3ccccc3n2)cc1,.,.,.,.,-16%,.,.,.,.,.,.,.
Cc1cc(C)nc(NC(=S)N2CCN(c3nsc4ccccc34)CC2)c1,.,.,.,.,?,.,3.7µM*,?,6.3µM*,1µM*,-10%,22µM*
Cc1cc(C)nc(NC(=S)N2CCN(c3ccncc3)CC2)c1,.,.,.,.,?,.,?,-20%,-6%,3.2µM*,6%,30µM*
Cc1ccnc(NC(=S)N2CCN(c3cccc(C(F)(F)F)c3)C[C@@H]2C)c1,.,.,.,.,.,.,5.9µM*,47µM*,?,11µM*,6%,24µM*
COc1ccc(OC)c(NC(=O)Cn2ccn(-c3ccc(OC)c(OC)c3)c(=O)c2=O)c1,0%,i,7,i,-8%,2%,.,.,.,.,.,.
